High-throughput results deposited in PubChem BioAssay by several laboratories.
The list is not random: actives were taken first. Their share in the collection is about 6.9%.
GRIN3A LBD mod – modulates the human NR3A ligand-binding domain; NR3A LBD differential scanning fluorimetry, Tm shift; 0% = protein alone, 100% = glycine-bound protein; Tm shift relative to glycine control, % at 25 µM; 2.5% of 340,000 active; AID 1259313;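 active means melting temperature shift of at least 10% of the positive control shift, at one fixed dose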
Beta apoptosis – beta cell apoptosis inhibition. protection from apoptosis, % (no concentration beside the values). AID 435005. INS-1E cytokine-induced death, ATP luminescence, 48 h; percent of positive-control rescue, neutral wells zero. 0.8% of 300,000 active;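 active means Every replicate reaches about 75%, or at least half do and their mean reaches it too, limit read from the data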;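 further: higher means more ATP so stronger rescue from cytokine killing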
CSC inhib – cancer stem cell inhibition. cancer stem cell-like cells viability, luminescence. inhibition, % at 7.5 µM. 1.1% of 300,000 active; in the data active means inhibition above about 75%; tested in HMLE shEcad cells
Mdm2-MdmX inh – disrupts the human Mdm2-MdmX interaction; O15151+Q00987; inhibition, % at 8 µM; 3% of 330,000 active; SaOS-2 split-luciferase Mdm2/MdmX complementation, luminescence;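 active means inhibition of at least 50% at 8 µM in the primary screen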
Target sequence (O15151 whole entry, looked up): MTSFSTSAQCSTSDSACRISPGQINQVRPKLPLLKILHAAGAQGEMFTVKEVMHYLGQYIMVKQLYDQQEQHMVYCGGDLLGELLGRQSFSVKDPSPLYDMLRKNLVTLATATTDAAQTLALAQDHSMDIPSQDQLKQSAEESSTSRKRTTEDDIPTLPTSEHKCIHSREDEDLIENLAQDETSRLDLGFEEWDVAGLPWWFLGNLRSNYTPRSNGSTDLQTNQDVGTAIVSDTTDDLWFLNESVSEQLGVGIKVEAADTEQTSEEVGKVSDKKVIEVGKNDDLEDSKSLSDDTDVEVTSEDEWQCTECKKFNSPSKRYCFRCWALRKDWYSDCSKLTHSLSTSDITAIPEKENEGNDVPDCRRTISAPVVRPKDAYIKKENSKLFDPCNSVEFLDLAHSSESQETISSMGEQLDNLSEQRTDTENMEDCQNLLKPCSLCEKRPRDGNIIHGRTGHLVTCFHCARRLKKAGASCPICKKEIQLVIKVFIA
Target sequence (Q00987 whole entry, looked up): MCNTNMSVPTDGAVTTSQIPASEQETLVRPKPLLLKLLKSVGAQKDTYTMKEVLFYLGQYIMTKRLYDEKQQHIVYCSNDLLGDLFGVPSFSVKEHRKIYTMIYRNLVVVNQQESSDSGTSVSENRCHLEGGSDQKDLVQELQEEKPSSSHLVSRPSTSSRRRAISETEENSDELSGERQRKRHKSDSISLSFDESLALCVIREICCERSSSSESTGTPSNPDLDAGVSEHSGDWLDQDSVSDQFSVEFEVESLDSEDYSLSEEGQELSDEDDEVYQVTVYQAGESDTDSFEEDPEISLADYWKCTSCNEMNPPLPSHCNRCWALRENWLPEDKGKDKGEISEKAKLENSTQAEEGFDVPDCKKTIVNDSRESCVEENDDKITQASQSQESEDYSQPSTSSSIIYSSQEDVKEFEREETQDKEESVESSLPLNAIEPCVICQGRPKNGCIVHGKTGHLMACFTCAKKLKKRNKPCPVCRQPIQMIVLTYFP
SKKanGAS inh – SKKanGAS growth inhibition | inhibition, % at 7.5 µM | AID 1662 | 1.3% of 300,000 active | S. pyogenes SKKanGAS, kanamycin growth, BacTiter-Glo, 6 h;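 active means mean replicate score, as percent of positive control median, at least 50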;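 further: strain carries kanamycin resistance gene driven by streptokinase promoter and grows in 40 µg/ml kanamycin; loss of luminescence reflects streptokinase promoter inhibition or plain growth inhibition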
MPTP block – permeability transition pore inhibition; isolated mouse mitochondria, Ca2+ swelling absorbance, 30 min; 1.4% of 360,000 active; inhibition, % at 10 µM;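 active means inhibition of 50% or more, scaled per plate between neutral and stimulator controls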
Large screens that a line does not name were inactive; ! = not confirmed by another sample.

COc1cc(OC)c(NC(=S)Nc2cccc(C)c2)cc1Cl	none
COc1cc([N+](=O)[O-])cc(/C=N\NC(=O)C2COc3ccccc3O2)c1O (stereo not drawn)	SKKanGAS inh 104
N#Cc1ccc(C(=O)Nc2ccc3ccccc3c2)cc1	none
Clc1cccc(Cl)c1CSc1nnc(/C=C/c2ccccc2)o1	SKKanGAS inh 54
Cc1ccc(C(=O)CSC2=C(C#N)C(c3ccco3)C3=C(CC(C)(C)CC3=O)N2)cc1 (stereo not drawn)	CSC inhib 97
Cc1cccc(C(=O)Nc2scc(-c3ccc(Br)cc3)c2C(=O)O)c1	SKKanGAS inh 89.4
COc1ccc(Nc2nc(-c3ccccc3)nc3ccccc23)cc1	GRIN3A LBD mod 34 (no result: Beta apoptosis)
Cc1cccc(C(=O)Nc2cccc(C(=O)N/N=C/c3ccncc3)c2)c1	none
O=C1c2ccccc2CCC12N=NCC2c1ccc(Cl)cc1 (stereo not drawn)	none
CCCc1nnc2n1N=C(c1ccc(C)cc1)CS2	none (no result: Beta apoptosis)
CCC(CO)Oc1cc(NCc2ccc(C(C)(C)C)cc2)c2ncn(C(C)C)c2c1 (stereo not drawn)	Beta apoptosis 137 (no result: CSC inhib, SKKanGAS inh)
O=C(Nc1ccc(NC(=O)c2cccs2)cc1)c1ccco1	GRIN3A LBD mod 20
O=C(CN(Cc1cccs1)S(=O)(=O)c1ccc(S(=O)(=O)NC2CCCCC2)cc1)Nc1ccccc1	GRIN3A LBD mod 13
FC(F)(F)c1cc(N2CCN(Cc3ccccc3)CC2)c2ccccc2n1	SKKanGAS inh 50
CC1(C)C[C@H]2C3=CCC4[C@@]5(C)CC[C@H](O)[C@@](C)(CO)C5CC[C@@]4(C)[C@]3(C)C[C@@H](O)[C@@]2(CO)[C@@H](O)[C@@H]1O (stereo partly drawn)	none (no result: SKKanGAS inh)
CC1CN(C(=O)CSc2nnc(-c3ccccc3)o2)CC(C)O1 (stereo not drawn)	none (no result: CSC inhib)
N#Cc1cccc(NS(=O)(=O)c2ccccc2Cl)c1	none (no result: CSC inhib, SKKanGAS inh)
O=C(Nc1cccc(C(=O)N2CCOCC2)c1)c1cccnc1	GRIN3A LBD mod 11
O=C(NNc1ccccc1)C(=O)NNS(=O)(=O)c1ccc([N+](=O)[O-])cc1	CSC inhib 92
O=C(O)c1ccc(Nc2nc(-c3ccc([N+](=O)[O-])cc3)nc3ccccc23)cc1	none
Cc1ccc(C(=O)Nc2ccccc2OC(F)F)cc1	GRIN3A LBD mod 13
CN(CC(=O)NCCCN1CCOCC1)S(=O)(=O)c1ccc(Cl)cc1	none (no result: SKKanGAS inh)
CC(C)CC(OC(=O)CC1Sc2ccccc2NC1=O)C(=O)NC1CCCC1 (stereo not drawn)	none
Cc1ccc2cc(CN(Cc3cccs3)C(=O)c3ccco3)c3nnnn3c2c1C	SKKanGAS inh 63 (no result: GRIN3A LBD mod, MPTP block)
Sc1nnc(-c2ccc(Cl)cc2)n1Cc1ccccc1	CSC inhib 76 (no result: SKKanGAS inh)
COc1ccc(-c2nc3cnccn3c2NCc2ccccc2)cc1SC1CCCCC1	SKKanGAS inh 55
Cc1cc(Nc2ccccc2)n(-c2ccccc2)n1	none
CCOc1cc(S(=O)(=O)Nc2ccc(Cl)cn2)ccc1F	GRIN3A LBD mod 11
C=CCn1c(O)c(N=NC(=O)OCC)c2ccccc21	none
Cc1ccc(C(=O)N/N=C\c2ccc(-c3ccc(Cl)c(Cl)c3)o2)cn1	GRIN3A LBD mod 12, CSC inhib 76
COCCCNC(=S)N1CCC(C(=O)c2ccc(Cl)cc2)CC1	none
COc1ccc(-c2cc3nc4ccccc4n3c(N)c2C#N)cc1	SKKanGAS inh 74
Cc1ccc(/C=C/C(=O)c2c(C)nc3ccccn23)cc1	none
CC(=O)c1ccc(NC(=O)CSCC(=O)Nc2ccc3ccccc3c2)cc1	GRIN3A LBD mod 13
CC(C)(O)CC[C@@H](O)[C@](C)(O)C1CC[C@@]2(O)C3=CC(=O)[C@]4(O)C[C@@H](O)[C@@H](O)C[C@]4(C)C3CC[C@]12C (stereo partly drawn)	none (no result: SKKanGAS inh)
CCOC(=O)/C=C/C(=O)Nc1cccc([N+](=O)[O-])c1	CSC inhib 108
COc1ccc(N(CC(=O)N/N=C/c2ccc(OC3CSC3)cc2)S(=O)(=O)c2ccccc2)cc1	GRIN3A LBD mod 16.1
O=C(COc1ccc(-c2ccccc2)cc1)N/N=C/c1cc(O)ccc1Br	GRIN3A LBD mod 20, CSC inhib 89, SKKanGAS inh 98
CCN(CC)S(=O)(=O)c1cccc(C(=O)Nc2cc3oc4ccccc4c3cc2OC)c1	GRIN3A LBD mod 22 (no result: CSC inhib)
CCc1ccc(-c2cc(C)no2)cc1S(=O)(=O)N1CCN(c2ccc(F)cc2)CC1	none
COC(=O)c1ccccc1NC(=O)NCc1c(C)nn(C)c1C	none (no result: SKKanGAS inh)
O=C(O)/C=C/c1cn(-c2ccccc2)nc1-c1cccc([N+](=O)[O-])c1	none
Cc1ccc(C(=O)N2CCC(n3nccc3NC(=O)C3CCOC3)CC2)cc1 (stereo not drawn)	none
O=[N+]([O-])c1ccc(C(O)CNC(=S)Nc2ccccc2)cc1 (stereo not drawn)	GRIN3A LBD mod 12
Cc1nc2c(cc1N)nc(C)n2Cc1ccccc1	none
CC(C)c1ccc(NC(=O)c2cc(S(=O)(=O)NCC3COc4ccccc4O3)ccc2F)cc1 (stereo not drawn)	GRIN3A LBD mod 19, CSC inhib 123, SKKanGAS inh 69
CC(=O)N1c2ccc(S(=O)(=O)NCCC(=O)Nc3ncccc3C)cc2CC1C (stereo not drawn)	none (no result: Beta apoptosis)
COc1ccc(C(=O)N2CCCCC2c2cc(C(=O)NCc3cccnc3)no2)cc1 (stereo not drawn)	none (no result: GRIN3A LBD mod, Beta apoptosis, CSC inhib, Mdm2-MdmX inh, SKKanGAS inh)
CC(=O)Nc1ccc(N(CC(O)Cn2c3ccccc3c3ccccc32)S(=O)(=O)c2ccc(C)cc2)cc1 (stereo not drawn)	GRIN3A LBD mod 22 (no result: CSC inhib)
COc1cc(/C=N/NC(=O)c2cccs2)ccc1OCc1ccccc1	GRIN3A LBD mod 19
O=C(NCc1ccco1)/C(=C/c1ccccc1F)NC(=O)c1ccccc1	GRIN3A LBD mod 14
CC(C)c1ccc(Nc2nc(Cl)nc(NCCO)n2)cc1	none
Cc1cc(=O)[nH]c(N=N/C(=N/Nc2ccc(O)cc2)c2ccccc2)n1	none
CC(=O)Nc1cccc(C(=O)/C=C/c2ccc(N(C)C)cc2)c1	GRIN3A LBD mod 18
COc1ccc(Oc2c(-c3ccc(O)cc3O)n[nH]c2C)cc1	none
Cc1noc(/C=C/N(C)C)c1S(=O)(=O)N1CCCC(C(=O)Nc2ccccc2F)C1 (stereo not drawn)	none
CCCCCc1ccc(-c2cn(CCc3c[nH]c4ccccc34)nn2)cc1	GRIN3A LBD mod 19
O=c1cc2oc3cc(O)c(O)cc3c(-c3ccccc3[N+](=O)[O-])c-2cc1O	CSC inhib 95, SKKanGAS inh 50
C=CCC[C@@H](Cc1ccc(F)cc1)C(=O)OCCNC(=O)[C@@H](CC=C)CC(=O)N[C@@H](CO)Cc1ccccc1	GRIN3A LBD mod 23 (no result: SKKanGAS inh)
CCCn1c(NC(=O)c2ccccc2Br)nc2ccccc21	SKKanGAS inh 58
Cc1ccc(NC(=O)c2c3c(nc4ccccc24)CCC3)cc1S(=O)(=O)N(C)C	none
CSc1cccc(N2CC(C(=O)Nc3cccc(S(=O)(=O)N4CCCC4)c3)CC2=O)c1 (stereo not drawn)	none
COc1ccc(-c2nn(-c3ccccc3)cc2C(=O)Nc2nccs2)cc1	none
CCCCN(C)C(=O)c1sc(=O)n(CC(=O)c2ccccc2OC)c1C	none (no result: GRIN3A LBD mod, Beta apoptosis, CSC inhib, Mdm2-MdmX inh, SKKanGAS inh)
CCCCOC(=O)Cn1c(=O)n(CC(=O)OCCCC)c2ccccc21	none
O=C(CN1c2cccc3cccc(c23)S1(=O)=O)NCCc1ccc(F)cc1	none (no result: SKKanGAS inh)
FC(F)(F)c1cc(N2CCNCC2)c2ccccc2n1	none
